Values joined by “and” are separate entries in the source; they are usually repeats but may differ in a detail not shown here. Equal values may be shown once. Results filed as inconclusive are left out. Some compounds were tested as several samples or in several runs, with calls that do not always agree. Active and inactive are the calls of the source. Calls follow the shape of the dose curve; as a rule, active = well fitted curve in the direction sought with a large enough effect in the repeat runs; inconclusive = weak or mixed curves; inactive = no such curve, though single readings can be large; an effect the other way counts as inactive or inconclusive.
Columns and labels:
[1] = Caspase-3/7 induction in HepG2 cells by small molecules, qHTS assay (AID 1346978); conditions: HepG2 caspase-3/7 activation, Caspase-Glo luminescence, 17 h; series mostly up to 92.4 µM; also: nearly all actives have a fitted effect of over 15% in size; also: potency is read from the fitted curve at half-maximal effect
Outline: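 Wild-type HepG2 cells (2,000/well) were settled 5 h at 37 C, 5% CO2, then exposed to compounds in DMSO for 17 h. Caspase-3/7 activity was read by luminescence 30 min after adding Caspase-Glo 3/7 reagent at room temperature.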

[2] = Caspase-3/7 induction in CHO-K1 cells by small molecules, qHTS cell viability counter screen (AID 1346979); conditions: CellTiter-Fluor fluorescence, 17 h; series mostly up to 92.4 µM; also: nearly all actives have a fitted effect of over 35% in size; also: potency is read from the fitted curve at half-maximal effect
Outline: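 Cytotoxicity counter screen run in parallel with the caspase-3/7 assay: CHO-K1 cells, 16hr compound treatment at 37C, then CellTiter-Fluor for 1hr before fluorescence reading.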

[3] = Caspase-3/7 induction in CHO-K1 cells by small molecules, qHTS assay (AID 1346980); conditions: CHO-K1 caspase-3/7 induction, Caspase-Glo luminescence, 17 h; series mostly up to 92.4 µM; also: nearly all actives have a fitted effect of over 15% in size
Outline: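 Wild-type cells were seeded at 1,500 per well and settled 5 hr at 37 C, 5% CO2, then exposed to DMSO-dissolved compounds for 17 hr. Caspase-Glo 3/7 reagent was added, and luminescence was read after 30min at room temperature.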

[4] = Caspase-3/7 induction in HepG2 cells by small molecules, qHTS cell viability counter screen (AID 1346981); conditions: CellTiter-Fluor fluorescence, 17 h; series mostly up to 92.4 µM; also: nearly all actives have a fitted effect of over 30% in size; also: potency is read from the fitted curve at half-maximal effect
Outline: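 In this quantitative HTS counter screen, compounds delivered in DMSO were left on unmodified HepG2 cells for 16 hr at 37 C. Viability was then determined fluorometrically with CellTiter-Fluor, in parallel with caspase-3/7 induction in the same wells.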

[5] = molecular target: Nuclear receptor subfamily 1 group I member 2 (Homo sapiens) (UniProt O75469); assay: Human pregnane X receptor (PXR) small molecule agonists, qHTS assay (AID 1346982); conditions: PXR-Luc HepG2, CYP3A4 luciferase reporter, 24 h; series mostly up to 92.4 µM; also: nearly all actives have a fitted effect of over 35% in size; also: potency is read from the fitted curve at half-maximal effect
Nuclear receptor subfamily 1 group I member 2 (Homo sapiens), sequence (O75469 whole entry, looked up): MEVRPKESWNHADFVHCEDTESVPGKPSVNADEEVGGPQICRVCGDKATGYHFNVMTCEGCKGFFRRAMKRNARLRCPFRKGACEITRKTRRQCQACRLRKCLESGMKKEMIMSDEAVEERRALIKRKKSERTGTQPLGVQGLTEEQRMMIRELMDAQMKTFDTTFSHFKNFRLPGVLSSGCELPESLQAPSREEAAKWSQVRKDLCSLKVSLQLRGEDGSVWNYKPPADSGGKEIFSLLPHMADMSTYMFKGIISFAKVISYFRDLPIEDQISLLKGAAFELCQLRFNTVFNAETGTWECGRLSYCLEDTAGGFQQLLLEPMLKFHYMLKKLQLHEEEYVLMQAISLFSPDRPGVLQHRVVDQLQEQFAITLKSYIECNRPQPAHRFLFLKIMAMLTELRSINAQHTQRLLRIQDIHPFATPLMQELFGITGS
Outline: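 Reporter HepG2 cells expressing PXR-Luc are cultured in charcoal-stripped FBS (5%), treated with compounds for 24 hr at 37 C, and assayed by ONE-Glo luminescence after 30 min at room temperature.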

[6] = molecular target: Cytochrome P450 2D6 (Homo sapiens) (UniProt P10635); assay: Cytochrome P450 Family 2 Subfamily D Member 6 (CYP2D6) small molecule antagonists: luciferase reporter qHTS assay (AID 1671196); conditions: P450-Glo CYP2D6 enzyme assay, luciferin luminescence, 1 h; series mostly up to 115 µM; also: nearly all actives have a fitted effect of over 50% in size; also: potency is read from the fitted curve at half-maximal effect
Cytochrome P450 2D6 (Homo sapiens), sequence (P10635 whole entry, looked up): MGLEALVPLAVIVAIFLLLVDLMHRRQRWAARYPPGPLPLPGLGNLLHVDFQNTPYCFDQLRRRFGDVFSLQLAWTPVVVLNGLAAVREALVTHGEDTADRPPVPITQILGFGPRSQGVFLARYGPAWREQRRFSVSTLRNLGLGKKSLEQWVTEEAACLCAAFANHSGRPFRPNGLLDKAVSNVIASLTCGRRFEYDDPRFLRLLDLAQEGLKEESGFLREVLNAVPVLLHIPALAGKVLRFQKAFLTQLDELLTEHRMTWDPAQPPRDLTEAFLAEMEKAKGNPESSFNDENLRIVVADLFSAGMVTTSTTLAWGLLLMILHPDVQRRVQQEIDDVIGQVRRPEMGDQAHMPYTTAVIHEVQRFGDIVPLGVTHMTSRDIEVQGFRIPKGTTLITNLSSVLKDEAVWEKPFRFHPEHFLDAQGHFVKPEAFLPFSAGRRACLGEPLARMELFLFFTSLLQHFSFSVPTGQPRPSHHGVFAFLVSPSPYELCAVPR
Outline: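 Test chemicals meet CYP2D6 plus proluciferin substrate (10 min, RT); NADPH regenerating solution then drives turnover for 1 h. Detection reagent halts the reaction; luminescence measured after 20 min.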

[7] = molecular target: Cytochrome P450 2C19 (Homo sapiens) (UniProt P33261); assay: Cytochrome P450 Family 2 Subfamily C Member 19 (CYP2C19) small molecule antagonists: luciferase reporter qHTS assay (AID 1671197); conditions: P450-Glo CYP2C19 enzyme, luciferin luminescence, 1 h; series mostly up to 115 µM; also: nearly all actives have a fitted effect of over 65% in size; also: potency is read from the fitted curve at half-maximal effect
Cytochrome P450 2C19 (Homo sapiens), sequence (P33261 whole entry, looked up): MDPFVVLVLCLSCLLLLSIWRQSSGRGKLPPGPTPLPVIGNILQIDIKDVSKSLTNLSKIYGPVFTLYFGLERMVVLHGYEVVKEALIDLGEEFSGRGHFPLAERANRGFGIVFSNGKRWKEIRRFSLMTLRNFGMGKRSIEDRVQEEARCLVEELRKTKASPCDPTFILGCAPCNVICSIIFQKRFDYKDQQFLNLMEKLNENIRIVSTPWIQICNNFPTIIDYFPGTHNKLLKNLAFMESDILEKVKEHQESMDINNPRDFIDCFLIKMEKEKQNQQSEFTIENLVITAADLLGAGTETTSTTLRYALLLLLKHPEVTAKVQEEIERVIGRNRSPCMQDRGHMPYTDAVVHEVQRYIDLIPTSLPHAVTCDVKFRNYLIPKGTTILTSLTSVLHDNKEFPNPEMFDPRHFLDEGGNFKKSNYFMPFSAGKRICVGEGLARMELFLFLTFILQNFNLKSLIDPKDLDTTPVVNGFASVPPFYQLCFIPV
Outline: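 Quantitative high-throughput screen of the Tox21 library using CYP2C19 with proluciferin substrate. Reaction: NADPH regeneration, 37C, 1 h, after 10 min compound preincubation at room temperature. Readout: luminescence.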

[8] = molecular target: Cytochrome P450 2C9 (Homo sapiens) (UniProt P11712); assay: Cytochrome P450 Family 2 Subfamily C Member 9 (CYP2C9) small molecule antagonists: luciferase reporter qHTS assay (AID 1671198); conditions: P450-Glo CYP2C9 enzyme assay, luciferin luminescence; series mostly up to 115 µM; also: nearly all actives have a fitted effect of over 50% in size; also: potency is read from the fitted curve at half-maximal effect
Cytochrome P450 2C9 (Homo sapiens), sequence (P11712 whole entry, looked up): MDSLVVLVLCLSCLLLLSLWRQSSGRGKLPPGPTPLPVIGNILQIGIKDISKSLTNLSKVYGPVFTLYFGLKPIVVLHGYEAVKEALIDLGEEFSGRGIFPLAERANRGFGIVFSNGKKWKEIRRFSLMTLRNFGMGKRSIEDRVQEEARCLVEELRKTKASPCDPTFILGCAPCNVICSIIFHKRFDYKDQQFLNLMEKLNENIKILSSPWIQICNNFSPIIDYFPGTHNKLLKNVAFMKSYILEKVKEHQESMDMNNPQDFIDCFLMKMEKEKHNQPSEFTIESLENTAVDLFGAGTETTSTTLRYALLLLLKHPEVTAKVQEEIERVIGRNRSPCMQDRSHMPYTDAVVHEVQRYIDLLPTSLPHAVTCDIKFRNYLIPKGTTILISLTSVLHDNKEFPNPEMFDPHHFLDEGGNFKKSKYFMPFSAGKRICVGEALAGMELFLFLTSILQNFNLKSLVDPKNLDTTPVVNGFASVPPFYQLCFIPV
Outline: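 CYP2C9 activity was measured with a P450-Glo proluciferin substrate. Enzyme–substrate mix was held with compound for 10 min at room temperature, then NADPH regeneration solution was added for 1 h at 37C. Luciferin product was read as luminescence.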

[9] = molecular target: Cytochrome P450 1A2 (Homo sapiens) (UniProt P05177); assay: Cytochrome P450 Family 1 Subfamily A Member 2 (CYP1A2) small molecule antagonists: luciferase reporter qHTS assay (AID 1671199); conditions: P450-Glo CYP1A2 enzyme, luciferin luminescence, 1 h; series mostly up to 115 µM; also: nearly all actives have a fitted effect of over 50% in size; also: potency is read from the fitted curve at half-maximal effect
Cytochrome P450 1A2 (Homo sapiens), sequence (P05177 whole entry, looked up): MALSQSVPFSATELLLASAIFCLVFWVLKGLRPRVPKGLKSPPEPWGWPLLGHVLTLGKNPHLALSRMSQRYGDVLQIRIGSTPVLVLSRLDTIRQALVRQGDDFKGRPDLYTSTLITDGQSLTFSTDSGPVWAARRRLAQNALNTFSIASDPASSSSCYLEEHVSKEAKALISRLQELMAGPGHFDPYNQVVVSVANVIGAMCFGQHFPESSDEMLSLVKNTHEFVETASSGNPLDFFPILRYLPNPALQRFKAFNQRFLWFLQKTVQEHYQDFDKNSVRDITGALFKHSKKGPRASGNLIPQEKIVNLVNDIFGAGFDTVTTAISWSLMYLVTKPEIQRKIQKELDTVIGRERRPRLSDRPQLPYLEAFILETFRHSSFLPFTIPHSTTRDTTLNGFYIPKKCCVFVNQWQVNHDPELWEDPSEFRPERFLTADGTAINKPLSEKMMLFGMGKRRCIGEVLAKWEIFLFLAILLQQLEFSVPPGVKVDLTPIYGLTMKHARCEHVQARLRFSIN
Outline: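 Steps: enzyme-substrate mix dispensed; test compounds and furafylline control pinned in; 10 min room temperature; NADPH regeneration solution added, 1 h; reaction stopped with luciferin detection reagent; luminescence read after 20 min.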

[10] = molecular target: Voltage-gated inwardly rectifying potassium channel KCNH2 (Homo sapiens) (UniProt Q12809); assay: Human Ether-a-go-go-Related Gene (hERG) channel small molecule antagonists: fluorescence cell-based qHTS assay (AID 1671200); conditions: hERG-U2OS cells, FluxOR thallium flux fluorescence; series mostly up to 76.8 µM;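 also: hERG-expressing U2OS cells given a thallium stimulus after FluxOR II dye loading; nearly all actives have a fitted effect of over 50% in size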
Voltage-gated inwardly rectifying potassium channel KCNH2 (Homo sapiens), sequence (Q12809 whole entry, looked up): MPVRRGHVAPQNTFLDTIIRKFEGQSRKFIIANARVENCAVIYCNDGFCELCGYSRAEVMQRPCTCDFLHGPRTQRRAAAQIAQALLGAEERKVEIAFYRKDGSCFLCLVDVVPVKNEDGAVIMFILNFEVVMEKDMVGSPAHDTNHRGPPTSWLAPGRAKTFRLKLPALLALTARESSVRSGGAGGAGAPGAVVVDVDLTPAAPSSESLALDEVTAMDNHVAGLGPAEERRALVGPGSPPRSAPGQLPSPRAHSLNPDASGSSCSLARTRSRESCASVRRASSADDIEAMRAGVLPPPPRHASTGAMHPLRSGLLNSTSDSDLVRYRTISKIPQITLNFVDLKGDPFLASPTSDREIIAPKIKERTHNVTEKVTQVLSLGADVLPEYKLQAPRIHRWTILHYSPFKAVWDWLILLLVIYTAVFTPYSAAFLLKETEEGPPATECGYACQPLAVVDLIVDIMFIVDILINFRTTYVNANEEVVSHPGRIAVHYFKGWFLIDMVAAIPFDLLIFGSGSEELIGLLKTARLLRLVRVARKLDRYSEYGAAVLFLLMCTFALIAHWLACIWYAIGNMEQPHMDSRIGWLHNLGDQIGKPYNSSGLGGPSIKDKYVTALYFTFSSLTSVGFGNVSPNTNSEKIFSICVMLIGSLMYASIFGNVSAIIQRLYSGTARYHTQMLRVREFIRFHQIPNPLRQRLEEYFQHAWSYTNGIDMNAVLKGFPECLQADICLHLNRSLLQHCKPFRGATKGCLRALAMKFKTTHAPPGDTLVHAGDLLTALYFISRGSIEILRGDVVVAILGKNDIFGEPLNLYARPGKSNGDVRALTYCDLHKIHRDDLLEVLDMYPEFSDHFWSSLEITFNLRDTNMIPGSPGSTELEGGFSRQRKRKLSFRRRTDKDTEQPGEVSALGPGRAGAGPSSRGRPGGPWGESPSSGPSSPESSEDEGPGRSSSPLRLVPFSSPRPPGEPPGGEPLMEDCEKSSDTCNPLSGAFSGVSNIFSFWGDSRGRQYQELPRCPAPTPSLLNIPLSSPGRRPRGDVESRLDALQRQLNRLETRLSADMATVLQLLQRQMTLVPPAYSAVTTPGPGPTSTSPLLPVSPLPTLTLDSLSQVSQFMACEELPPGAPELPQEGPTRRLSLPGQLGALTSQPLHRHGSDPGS
Outline: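 Fluorescence at 540 nm emission (480 nm excitation) was recorded kinetically for 2 min at 1-second intervals once the thallium-containing stimulus reached cells previously loaded with FluxOR II dye.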

[11] = molecular target: Cytochrome P450 3A4 (Homo sapiens) (UniProt P08684); assay: Cytochrome P450 Family 3 Subfamily A Member 4 (CYP3A4) small molecule antagonists: luciferase reporter qHTS assay (AID 1671201); conditions: P450-Glo CYP3A4 enzyme, luciferin luminescence, 1 h; series mostly up to 115 µM; also: nearly all actives have a fitted effect of over 50% in size
Cytochrome P450 3A4 (Homo sapiens), sequence (P08684 whole entry, looked up): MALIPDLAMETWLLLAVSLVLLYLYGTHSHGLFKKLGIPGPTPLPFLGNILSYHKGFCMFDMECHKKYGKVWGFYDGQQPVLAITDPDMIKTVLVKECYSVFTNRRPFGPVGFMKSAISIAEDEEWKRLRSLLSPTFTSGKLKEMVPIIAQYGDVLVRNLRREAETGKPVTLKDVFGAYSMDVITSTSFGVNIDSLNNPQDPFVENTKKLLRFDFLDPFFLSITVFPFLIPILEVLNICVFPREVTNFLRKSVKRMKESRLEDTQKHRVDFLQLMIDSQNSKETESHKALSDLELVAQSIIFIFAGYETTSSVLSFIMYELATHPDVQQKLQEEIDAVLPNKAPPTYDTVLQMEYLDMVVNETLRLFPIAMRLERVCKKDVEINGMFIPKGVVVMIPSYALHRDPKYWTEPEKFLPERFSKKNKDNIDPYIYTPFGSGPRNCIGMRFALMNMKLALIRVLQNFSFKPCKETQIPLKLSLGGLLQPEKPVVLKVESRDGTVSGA
Outline: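 qHTS, 1536-well. CYP3A4 + proluciferin substrate, cpd 10 min RT → NADPH regen 1 h RT → detection reagent 20 min → luminescence (RLU). Ketoconazole positive control.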

[12] = molecular target: Nuclear receptor subfamily 1 group I member 2 (Rattus norvegicus) (UniProt Q9R1A7); assay: Rat pregnane X receptor (rPXR) activation by small molecules, qHTS assay (AID 1346983); conditions: rPXR luciferase reporter cells, One-Glo luminescence, 24 h; max activation: stronger effect = higher value; also: nearly all actives have a fitted effect of over 20% in size; also: potency is read from the fitted curve at half-maximal effect
Nuclear receptor subfamily 1 group I member 2 (Rattus norvegicus), sequence (Q9R1A7 whole entry, looked up): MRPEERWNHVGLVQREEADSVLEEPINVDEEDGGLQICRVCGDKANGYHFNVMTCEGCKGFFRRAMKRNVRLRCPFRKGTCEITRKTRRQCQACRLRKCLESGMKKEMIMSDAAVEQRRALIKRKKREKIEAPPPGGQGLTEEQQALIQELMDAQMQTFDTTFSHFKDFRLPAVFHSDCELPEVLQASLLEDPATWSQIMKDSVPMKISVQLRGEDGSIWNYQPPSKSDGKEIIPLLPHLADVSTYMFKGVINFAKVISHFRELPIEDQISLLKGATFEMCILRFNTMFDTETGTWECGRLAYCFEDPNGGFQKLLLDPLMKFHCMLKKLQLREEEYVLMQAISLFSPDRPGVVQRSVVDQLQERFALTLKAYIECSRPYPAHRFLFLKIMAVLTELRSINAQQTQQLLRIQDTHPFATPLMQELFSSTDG
Outline: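 Cell-based rPXR luciferase reporter assay, 2,000 cells per well, rested 5hr at 37 C before compound addition in DMSO, then 24 hr at 37 C. One-Glo reagent was added and luminescence read after 30 min at room temperature.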
% is scaled to controls: 0 for no effect and ±100 for the full control effect.

CC(=O)Oc1ccccc1C(=O)O
79.2 µM (active) and inactive: Potency [7]
inactive: Potency [1] | Potency [2] | outcome [3] | Potency [4] | Potency [5] | Potency [6] | Potency [8] | Potency [10] | Potency [11]
inactive and 24.5 µM (active): Potency [9]

COc1cc(C=O)ccc1O
inactive: Potency [1] | Potency [2] | outcome [3] | Potency [4] | Potency [5] | Potency [6] | Potency [7] | Potency [8] | Potency [9] | Potency [10] | Potency [11]

C[C@]12CC[C@@H]3c4ccc(O)cc4CC[C@H]3[C@@H]1CCC2=O
inactive: Potency [1] | Potency [2] | outcome [3] | Potency [4] | Potency [10]

C=C(C)C(N)=O
inactive: Potency [1] | Potency [2] | outcome [3] | Potency [4] | Potency [5] | Potency [6] | Potency [7] | Potency [9] | Potency [10] | Potency [11]

CC(C)=CCC/C(C)=C/CO
inactive: Potency [1] | Potency [2] | outcome [3] | Potency [4] | Potency [10]

COCCOCCOC
61.3 µM (active) and inactive: Potency [5]
inactive: Potency [1] | Potency [2] | outcome [3] | Potency [4] | Potency [6] | Potency [7] | Potency [9] | Potency [10] | Potency [11]

CCOC(=O)C(C)(C)Oc1ccc(Cl)cc1
inactive: Potency [1] | Potency [2] | outcome [3] | Potency [4] | Potency [5] | Potency [10]

CCc1cc(C(N)=S)ccn1
inactive: Potency [1] | Potency [2] | outcome [3] | Potency [4] | Potency [10]

CCn1cc(C(=O)O)c(=O)c2ccc(C)nc21
inactive: Potency [1] | Potency [2] | outcome [3] | Potency [4] | Potency [5] | Potency [6] | Potency [9] | Potency [10] | Potency [11]

C[C@]12C=CC(=O)C=C1CC[C@@H]1[C@@H]2C(=O)C[C@@]2(C)[C@H]1CC[C@]2(O)C(=O)CO
inactive: Potency [1] | outcome [3] | Potency [4] | Potency [10]

C#C[C@]1(O)CC[C@H]2[C@@H]3CCc4cc(O)ccc4[C@H]3CC[C@@]21C
active: Potency [2] 54.1 µM and 54.5 µM | Potency [7] 7.05 µM and 10 µM and 13.8 µM
21.5 µM (active) and inactive: Potency [1]
inactive and 17.4 µM (active): Potency [9]
inactive: outcome [3] | Potency [4] | max activation [12] 10.3% | Potency [6] | Potency [10]

CC(=O)CCC(C)C
inactive: Potency [1] | Potency [2] | outcome [3] | Potency [4] | Potency [5] | Potency [6] | Potency [7] | Potency [10] | Potency [11]

Cc1cnc(NC(=O)C2=C(O)c3ccccc3S(=O)(=O)N2C)s1
61.3 µM (active) and inactive: Potency [2]
inactive: Potency [1] | outcome [3] | Potency [4] | Potency [6] | Potency [7] | Potency [9] | Potency [10]
active: Potency [8] 7.98 µM and 11.2 µM and 12.3 µM

Nc1ccc(N=Nc2ccccc2)c(N)n1
active: Potency [2] 48.8 µM and 48.6 µM and 26.6 µM | Potency [4] 21.1 µM | Potency [5] 27.4 µM and 27.3 µM and 6.68 µM | Potency [6] 40.1 µM and 35.6 µM and 12.3 µM | Potency [7] 20.1 µM and 28.3 µM and 9.77 µM
inactive: Potency [1] | outcome [3] | Potency [10]

COC1=CC(=O)C[C@@H](C)[C@]12Oc1c(Cl)c(OC)cc(OC)c1C2=O
active: Potency [1] 24.1 µM and 61.1 µM | Potency [12] 28.2 µM
inactive: Potency [2] | outcome [3] | Potency [4] | Potency [6] | Potency [9] | Potency [10]
70.4 µM (active) and inactive: Potency [7]
44.8 µM (active) and inactive: Potency [8]

Cc1cccc(C)c1O
inactive: Potency [1] | Potency [2] | outcome [3] | Potency [4] | Potency [5] | Potency [6] | Potency [10] | Potency [11]
72.1 µM (active) and inactive: Potency [7]
active: Potency [9] 36.1 µM

O=C(O)CN(CC(=O)O)CC(=O)O
36.1 µM (active) and inactive: Potency [7]
inactive: Potency [1] | Potency [2] | outcome [3] | Potency [4] | Potency [5] | Potency [6] | Potency [9] | Potency [10] | Potency [11]

Source: PubChem BioAssay (Tox21)
